# Bioassay records as filed in PubChem BioAssay.
# HPGD block = HPGD (human) dehydrogenase inhibition; Potency, µM, for the others: top-dose activity change, negative = inhibition, actives largely listed as inhibitors; 150,000 compounds, 4.3% hits; AID 894; purified HPGD, NADH fluorescence kinetic, PGE2 substrate; P15428; note: potency is the fitted concentration of half-maximal effect; % is set by controls: 0 for no effect and ±100 for the full control effect
# Target sequence (P15428 whole entry, looked up): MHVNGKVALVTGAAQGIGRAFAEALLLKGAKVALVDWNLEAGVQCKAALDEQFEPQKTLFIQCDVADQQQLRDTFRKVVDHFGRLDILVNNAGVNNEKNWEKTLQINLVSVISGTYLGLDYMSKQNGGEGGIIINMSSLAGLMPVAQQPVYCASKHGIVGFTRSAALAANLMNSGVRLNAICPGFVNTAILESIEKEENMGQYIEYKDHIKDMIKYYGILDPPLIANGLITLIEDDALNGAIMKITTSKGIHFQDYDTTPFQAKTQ
#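 20 nM HPGD preincubated 15 min at room temperature with compound in 50 mM Tris-HCl pH 8, 0.01% Tween 20. Started with 1 mM NAD+ and 30 uM prostaglandin E2; NADH fluorescence (360/450 nm) read 5 times over 30-s intervals, last minus first.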
# ALDH1A1 inh = inhibitors of human aldehyde dehydrogenase 1A1; Purified ALDH1A1, NADH fluorescence, propionaldehyde substrate; 220,000 compounds, 7.3% hits; P00352; AID 1030; Potency, µM (doses to about 75.3 µM), inactives show top-dose activity, negative = inhibition, most hits filed as inhibitors;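 note: potency is the fitted concentration of half-maximal effect; plate controls were no enzyme wells and a reference inhibitor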
# CBFb RUNX1 block = CBF-beta/RUNX1 interaction disruption. Q01196+Q13951. AlphaScreen CBFb-His/RUNX1-biotin binding, biochemical. Potency, µM (highest dose often 59.8 µM), without a hit: at the top dose activity, negative = inhibition, usual class: inhibitors. 230,000 tested, under 10 active. AID 1477; active = well fitted curve in the direction sought with a large enough effect; inconclusive = small, poorly fitted or top-dose-only effect, or another doubt; inactive = no such curve, though single readings can be large; an effect the other way counts as inactive or inconclusive; note: % of control where 0% means no effect
#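 His-tagged CBF-beta and biotinylated RUNX1 (30 nM each) were premixed 20 min at room temperature, exposed to compound for 15 min, then given nickel-chelate and streptavidin AlphaScreen beads (50 ng each). After 90 min, AlphaScreen signal was read.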
# HTT aggregate = reduces HttQ103-GFP aggregates in PC12 cells. PC12 HttQ103-GFP aggregates, Acumen cytometry, 40 h. Potency, µM (top dose mostly 46.1 µM), without a hit: at the top dose activity change, negative = inhibition, actives largely listed as inhibitors. 220,000 compounds, 1.1% hits. AID 1688; active = well fitted curve in the direction sought with a large enough effect; inconclusive = small, poorly fitted or top-dose-only effect, or another doubt; inactive = no such curve, though single readings can be large; an effect the other way counts as inactive or inconclusive; note: potency is the fitted concentration of half-maximal effect; % is set by controls: 0 for no effect and ±100 for the full control effect; nearly all actives have a fitted effect of over 60% in size
#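 Ecdysone-promoter PC12 model expressing HTT exon 1 Q103 fused to GFP, induced by tebufenozide at 100 nM final. Compounds titrated; aggregates sized 1–25 µm scored on a 488 nm laser cytometer.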
# KDM4E inh = inhibitors of human JMJD2E histone demethylase; JMJD2E catalytic domain, FDH-coupled NADH fluorescence (FDH is formaldehyde dehydrogenase); Potency, µM (doses to about 57.1 µM), for inactives: top-dose activity change, negative = inhibition, actives largely listed as inhibitors; 230,000 compounds, 1.6% hits; AID 2147;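 note: potency is the fitted concentration of half-maximal effect; 0% = wells with enzyme and -100% = buffer wells without enzyme; nearly all actives have a fitted effect of over 50% in size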
# Target sequence (B2RXH2 1-337 limits assumed): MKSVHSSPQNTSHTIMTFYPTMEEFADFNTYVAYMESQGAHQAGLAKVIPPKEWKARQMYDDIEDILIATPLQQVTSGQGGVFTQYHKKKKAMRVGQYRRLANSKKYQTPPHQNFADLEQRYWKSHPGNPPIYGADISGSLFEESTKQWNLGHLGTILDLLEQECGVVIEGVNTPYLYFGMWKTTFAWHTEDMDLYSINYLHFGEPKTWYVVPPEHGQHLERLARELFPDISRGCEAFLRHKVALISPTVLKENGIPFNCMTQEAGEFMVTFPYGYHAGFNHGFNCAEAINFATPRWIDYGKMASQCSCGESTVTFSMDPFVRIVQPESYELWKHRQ
# HTT cytoprotect = cytoprotection in Huntington HTT-Q103 PC12 cell model; 230,000 compounds, 0.14% hits; PC12 HTT-Q103 induced, cytoprotection, ATP luminescence, 40 h; Potency, µM (highest dose often 56.4 µM), for inactives: cytoprotection (ATP increase), hits mostly activators; active = well fitted curve in the direction sought with a large enough effect; inconclusive = small, poorly fitted or top-dose-only effect, or another doubt; inactive = no such curve, though single readings can be large; an effect the other way counts as inactive or inconclusive; note: potency is the fitted concentration of half-maximal effect; % of control where 0% means no effect; nearly all actives have a fitted effect of over 45% in size
#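 Quantitative HTS on tebufenozide-induced (100 nM) PC12 cells expressing HTTQ103 exon 1–GFP; compounds tested as a concentration series; survival measured via cellular ATP.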
# * hit, by the source's call; u = inconclusive; x = no result given; ! = not active in a repeat; [ ] = dose if it differs, or a comment. Hits are enriched below; roughly 9.8% of the tested compounds scored in any of these assays. Unless noted, calls come from the whole dose curve; as a rule, active = well fitted inhibition curve with a large enough effect (not every such curve was filed as active); inconclusive = small, poorly fitted or top-dose-only effect, or another doubt; inactive = no such curve, though single readings can be large or run the other way.
SMILES,HPGD block,ALDH1A1 inh,CBFb RUNX1 block,HTT aggregate,KDM4E inh,HTT cytoprotect
Cc1ccccc1OCC1Cc2c(nc(N)c(C#N)c2N)O1 (centres undefined),x,u,0%,-23%,u,-41%
COc1ccc(C)cc1NC(=O)CC1COc2ccccc2O1 (centres undefined),x,-1%,12%,8%,3%,-20%
O=C(CSc1nnc(Cn2nnc3ccccc32)o1)N(Cc1ccc(F)cc1)c1ccccc1,-14%,u,2%,13µM*,-1%,28%[10 µM]
O=[N+]([O-])c1ccccc1CNC(Cc1ccccc1)c1ccccc1 (centres undefined),-14%,13µM*,-1%,-1%,2%,-3%[10 µM]
O=C(NCCc1ccccc1)/C(=C/c1ccco1)c1ccccc1,-25%,22µM*,6%,-10%,u,-9%[10 µM]
CCOC(=O)c1c(NC(=O)CS(=O)(=O)c2cn(CC)c3ccccc23)sc2c1CCCC2,-19%,13µM*,10%[2.36 µM],8%,u,x
COCCN(CCOC)C(=O)COC(=O)c1ccc(Cl)c(S(=O)(=O)N(C)c2ccccc2)c1,x,9%,2%,21%,-15%,-13%
Cc1ccc(OCc2nnc(SCC(=O)N3CCOCC3)n2C)cc1,-14%,-1%,4%,4%,-2%,13µM*
COc1ccc(CC(NC(C)=O)C(=O)NC2CCN(c3nnnn3-c3ccccc3)CC2)cc1OC (centres undefined),x,10µM*,10%,2%[9.22 µM],-1%,12%[10 µM]
COc1ccc(NCC(=O)n2c(C)c(C)c3ccccc32)cc1,x,7.9µM*,-10%,-2%,-20%,-53%
O=[N+]([O-])c1cc(S(=O)(=O)N2CCCCCC2)ccc1Cl,x,-3%,-12%,x,5%,x
CC[C@@H]1/C=C(\C)C[C@H](C)C[C@H](OC)[C@H]2O[C@@](O)(C(=O)C(=O)N3CCCC[C@H]3C(=O)O[C@H](/C(C)=C/[C@@H]3CC[C@@H](O)[C@H](OC)C3)[C@H](C)[C@@H](O)CC1=O)[C@H](C)C[C@@H]2OC,x,-1%,29%,x,x,-93%
CC(=O)NC1CCCN(O)C(=O)/C=C(\C)CCOC(=O)C(NC(C)=O)CCCN(O)C(=O)/C=C(\C)CCOC(=O)C(NC(C)=O)CCCN(O)C(=O)/C=C(\C)CCOC1=O (centres undefined),x,-6%,-3%,-7%[9.22 µM],7.9µM*,19%[10 µM]
C=CCOc1c(Br)cc(CNn2cn[nH]c2=S)cc1OC,x,8%,3%,10%,-22%,-1%[10 µM]
CC(=O)N1CC2(NC(=O)c3ccccc3N2)c2ccccc21 (centres undefined),x,u,6%,14%[9.22 µM],u,-3%[10 µM]
Cc1cccc(NC(=S)NNC(=O)c2csc3c2CCCC3)c1,1%,u,-5%,u,-6%,-17%
c1ccc(N/N=C(\Cc2ncc[nH]2)c2ccccc2)cc1,x,7.1µM*,9%,10%,u,1%
CC(=O)c1cccc(N(CC(=O)N2CCCC2)S(C)(=O)=O)c1,0%,25µM*,13%,-2%,0%,1%[10 µM]
COc1ccc(/C=C2/CCCC(C(=O)C(F)(F)F)=C2O)cc1OC,x,x,0%,-15%[9.22 µM],u,-24%[10 µM]
CCc1cc2c3c(c1)C(C)CC(C)(C)N3C(=O)C2=O (centres undefined),-11%,0.32µM*,-28%,u,u,43%[10 µM]
Cc1ccc(S(=O)(=O)NNc2nc3ccccc3nc2C(F)(F)F)cc1,3.2µM*,7.1µM*,-8%,-3%,-10%,-10%
O=C(CCl)N(c1ccccc1)C1CCCCC1,x,0.035µM*,-18%,24%,u,x
CC(=O)c1cc(NC(=O)c2ccccc2)c(=O)oc1C,x,20µM*,1%,u,u,-47%
Cc1cc(OCC(=O)Nc2cnn(CCCC(=O)O)c2)ccc1[N+](=O)[O-],x,-1%,5%,-1%,-28%,-21%
O=c1ccc2cc3c4c(c2o1)CCCN4CCC3,x,u,8%,-6%[9.22 µM],u,9%[10 µM]
SMILES,HPGD block,ALDH1A1 inh,CBFb RUNX1 block,HTT aggregate,KDM4E inh,HTT cytoprotect
CCOC(=O)C1CCN(C(=O)N(C)C)CC1,-17%,6%,16%,0%,-2%,-11%[10 µM]
Cc1ccc(S(=O)(=O)N=Nc2c(O)[nH]c3ccccc23)cc1C,-10%,u,7%,-5%,-8%,-19%
CC(C)(C)NC(=O)C(c1cccnc1)N(C(=O)c1csnn1)c1ccccc1 (centres undefined),x,10%,-4%,-6%[9.22 µM],8%,4%[10 µM]
COc1ccc(N2C(=O)CC(N3CCN(c4nc5ccccc5s4)CC3)C2=O)cc1 (centres undefined),-8%,25µM*,-15%,1%,6%,-5%
COc1ccc(-c2nc(-c3ccccc3)c(-c3cc([N+](=O)[O-])ccc3C)[nH]2)cc1OC,-26%,-7%,u,-22%,-3%,-36%
O=C(O)c1cccc(NC(=O)C2CC(=O)N(Cc3ccccc3)C2)c1 (centres undefined),-6%,7%,-2%,8%,-1%,-7%
CCOC(=O)C=C(C(=O)OCC)C(=O)OCC,x,-4%,-1%,-9%[9.22 µM],-1%,-4%[10 µM]
C/C(=N/N=C/c1ccc(N(C)C)cc1)c1ccccc1,-16%,25µM*,5%,-5%,-13%,x
Clc1ccc(-n2c(SCc3nc4ccccc4[nH]3)nnc2-c2ccncc2)cc1,-4%,1%,1%,3%,0%,-23%
CCc1nnc(NS(=O)(=O)c2ccc(Nc3ccc4nonc4c3[N+](=O)[O-])cc2)s1,x,27%,1%,19%[9.22 µM],-1%,19%[10 µM]
CCCCCOc1ccc(NC(=O)C(=O)NCC2CCCN2CC)cc1 (centres undefined),x,-5%,4%,21%,-6%,3%
COC(=O)[C@H](Cc1ccccc1)NC(=O)N(C)Cc1ccccc1,x,x,10%,22%[9.22 µM],0%,41%[10 µM]
O=C(NCc1ccc(Cl)cc1)c1ccc(Br)o1,35µM*,13µM*!,23%[89.1 µM],1%,3%,-94%
Cc1ccc(CN2CCc3c(OCC(=O)Nc4cccc(C)c4C)cccc3C2=O)cc1,-19%,25µM*,0%,-8%,-1%,x
CCOc1ccc(C(=O)NC(=S)Nc2ccccc2OC)cc1[N+](=O)[O-],-9%,8.9µM*,2%,0%,10%,-17%[0.074 µM]
COC(=O)c1ccc(NC(=O)COc2ccc([N+](=O)[O-])cc2)cc1,x,x,2%,-21%[9.22 µM],-1%,11%[10 µM]
COc1cccc(OC)c1C(=O)NNC(=O)c1cccc(COc2ccc3c(c2)CCC3)c1,-6%,20µM*,-5%,-9%,2%,-46%
N#Cc1cccc(-c2nc(NCc3cccs3)c3ccccc3n2)c1,x,2%,x,x,x,-10%
